Data taken from the supplement of paper PMC11732987, “Enantioselective OTUD7B fragment discovery through chemoproteomics screening and high-throughput optimisation” (Communications Chemistry, 2025).

Key:
Assay in all cases: log2 ratio of Biotin-Ahx-Ub-VS probe labelling (fragment/DMSO); higher = less target engagement (more negative = stronger competition), active = hit call of the paper (q ≤ 0.05, log2 ratio ≤ -1)
Settings in all cases: compound concentration: 200 uM; treatment time: 3 h
[1] = target: T1, USP19 (UniProt O94966)
T1 sequence (whole entry): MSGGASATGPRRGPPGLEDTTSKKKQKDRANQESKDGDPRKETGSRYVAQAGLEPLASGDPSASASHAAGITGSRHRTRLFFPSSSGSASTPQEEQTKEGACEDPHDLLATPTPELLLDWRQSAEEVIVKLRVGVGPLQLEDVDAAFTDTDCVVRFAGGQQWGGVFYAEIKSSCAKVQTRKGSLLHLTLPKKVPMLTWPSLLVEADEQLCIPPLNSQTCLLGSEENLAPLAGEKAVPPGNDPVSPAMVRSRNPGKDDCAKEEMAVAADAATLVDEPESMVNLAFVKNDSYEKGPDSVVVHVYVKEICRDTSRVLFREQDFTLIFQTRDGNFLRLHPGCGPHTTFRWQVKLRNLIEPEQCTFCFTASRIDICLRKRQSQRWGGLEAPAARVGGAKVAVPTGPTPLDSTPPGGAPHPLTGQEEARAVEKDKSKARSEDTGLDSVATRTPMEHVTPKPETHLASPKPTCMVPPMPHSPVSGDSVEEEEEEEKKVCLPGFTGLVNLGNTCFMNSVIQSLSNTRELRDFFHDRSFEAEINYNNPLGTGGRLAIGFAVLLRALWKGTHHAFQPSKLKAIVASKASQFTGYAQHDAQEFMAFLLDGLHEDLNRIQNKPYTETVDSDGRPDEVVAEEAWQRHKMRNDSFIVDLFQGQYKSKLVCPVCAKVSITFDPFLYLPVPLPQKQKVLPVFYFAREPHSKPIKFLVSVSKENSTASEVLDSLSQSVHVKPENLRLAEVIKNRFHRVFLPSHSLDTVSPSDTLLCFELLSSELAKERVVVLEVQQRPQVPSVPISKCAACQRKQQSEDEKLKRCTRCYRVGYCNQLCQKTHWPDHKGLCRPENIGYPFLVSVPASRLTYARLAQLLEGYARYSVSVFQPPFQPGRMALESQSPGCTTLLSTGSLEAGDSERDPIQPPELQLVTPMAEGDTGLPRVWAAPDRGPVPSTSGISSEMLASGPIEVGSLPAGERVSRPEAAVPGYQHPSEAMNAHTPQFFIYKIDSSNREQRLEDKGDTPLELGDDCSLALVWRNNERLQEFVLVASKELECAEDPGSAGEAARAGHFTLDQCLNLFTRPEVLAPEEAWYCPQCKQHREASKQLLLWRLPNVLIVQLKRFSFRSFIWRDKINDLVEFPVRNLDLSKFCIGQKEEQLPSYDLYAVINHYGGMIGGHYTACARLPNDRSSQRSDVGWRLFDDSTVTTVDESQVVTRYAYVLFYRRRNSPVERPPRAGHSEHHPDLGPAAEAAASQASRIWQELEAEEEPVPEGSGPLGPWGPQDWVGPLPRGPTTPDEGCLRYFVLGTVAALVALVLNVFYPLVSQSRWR
In short: (§1)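 The table lists average log2 ratios of fragment over vehicle, from an unpaired t-test on global-median-normalised Spectronaut label-free quantities. Proteins with ≥2 unique peptides were used. Samples were HEK293T lysate (495 µg) treated in triplicate with fragment at 200 µM or vehicle for 3 h, then with Biotin-Ahx-Ub-VS (0.5 µM final) for 1 h, with labelled DUBs NeutrAvidin-enriched and run by diaPASEF LC-MS/MS.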

[2] = target: T2, USP22 (UniProt Q9UPT9)
T2 sequence (whole entry): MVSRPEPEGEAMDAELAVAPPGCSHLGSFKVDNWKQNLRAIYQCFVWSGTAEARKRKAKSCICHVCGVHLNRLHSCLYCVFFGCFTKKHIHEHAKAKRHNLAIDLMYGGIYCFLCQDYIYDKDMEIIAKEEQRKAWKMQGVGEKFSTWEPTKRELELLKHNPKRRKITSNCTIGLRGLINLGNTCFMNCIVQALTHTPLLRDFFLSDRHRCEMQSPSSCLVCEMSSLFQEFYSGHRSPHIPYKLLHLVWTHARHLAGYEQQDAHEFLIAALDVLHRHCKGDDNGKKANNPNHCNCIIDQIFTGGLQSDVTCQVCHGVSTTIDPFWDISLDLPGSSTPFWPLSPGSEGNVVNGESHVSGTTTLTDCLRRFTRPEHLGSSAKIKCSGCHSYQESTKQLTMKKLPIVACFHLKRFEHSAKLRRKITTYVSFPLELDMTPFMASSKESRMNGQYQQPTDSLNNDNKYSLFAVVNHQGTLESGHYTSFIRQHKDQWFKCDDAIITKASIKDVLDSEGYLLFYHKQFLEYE
In short: as §1

[3] = target: USP24 (UniProt Q9UPU5)
In short: as §1

[4] = target: T3, USP25 (UniProt Q9UHP3)
T3 sequence (whole entry): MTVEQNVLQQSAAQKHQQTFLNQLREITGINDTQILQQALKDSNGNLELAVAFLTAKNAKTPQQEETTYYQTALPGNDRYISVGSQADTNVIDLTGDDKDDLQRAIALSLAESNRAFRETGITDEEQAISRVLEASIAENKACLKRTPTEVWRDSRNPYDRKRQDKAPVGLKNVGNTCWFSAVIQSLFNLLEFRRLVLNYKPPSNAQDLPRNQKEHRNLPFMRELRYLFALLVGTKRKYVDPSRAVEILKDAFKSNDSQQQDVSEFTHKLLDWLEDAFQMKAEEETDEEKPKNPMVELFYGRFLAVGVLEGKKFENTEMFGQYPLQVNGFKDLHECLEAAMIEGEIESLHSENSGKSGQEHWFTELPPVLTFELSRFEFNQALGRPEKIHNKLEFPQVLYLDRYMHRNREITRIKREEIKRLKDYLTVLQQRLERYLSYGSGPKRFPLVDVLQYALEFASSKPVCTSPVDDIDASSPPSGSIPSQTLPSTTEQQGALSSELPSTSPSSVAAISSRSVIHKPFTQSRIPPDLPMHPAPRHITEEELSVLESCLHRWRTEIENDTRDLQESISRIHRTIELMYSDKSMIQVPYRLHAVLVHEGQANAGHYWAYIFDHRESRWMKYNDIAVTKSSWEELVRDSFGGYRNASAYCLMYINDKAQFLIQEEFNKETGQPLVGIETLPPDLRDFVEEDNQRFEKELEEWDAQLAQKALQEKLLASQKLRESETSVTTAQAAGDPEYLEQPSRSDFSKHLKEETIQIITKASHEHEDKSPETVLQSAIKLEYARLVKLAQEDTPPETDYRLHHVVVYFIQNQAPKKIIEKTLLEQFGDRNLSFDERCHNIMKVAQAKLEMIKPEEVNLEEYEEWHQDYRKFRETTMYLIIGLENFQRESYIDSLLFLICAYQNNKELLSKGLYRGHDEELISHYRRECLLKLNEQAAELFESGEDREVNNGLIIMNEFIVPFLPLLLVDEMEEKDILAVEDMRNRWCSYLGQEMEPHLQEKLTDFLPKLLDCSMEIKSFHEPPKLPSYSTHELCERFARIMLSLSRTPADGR
In short: as §1

[5] = target: T4, USP28 (UniProt Q96RU2)
T4 sequence (whole entry): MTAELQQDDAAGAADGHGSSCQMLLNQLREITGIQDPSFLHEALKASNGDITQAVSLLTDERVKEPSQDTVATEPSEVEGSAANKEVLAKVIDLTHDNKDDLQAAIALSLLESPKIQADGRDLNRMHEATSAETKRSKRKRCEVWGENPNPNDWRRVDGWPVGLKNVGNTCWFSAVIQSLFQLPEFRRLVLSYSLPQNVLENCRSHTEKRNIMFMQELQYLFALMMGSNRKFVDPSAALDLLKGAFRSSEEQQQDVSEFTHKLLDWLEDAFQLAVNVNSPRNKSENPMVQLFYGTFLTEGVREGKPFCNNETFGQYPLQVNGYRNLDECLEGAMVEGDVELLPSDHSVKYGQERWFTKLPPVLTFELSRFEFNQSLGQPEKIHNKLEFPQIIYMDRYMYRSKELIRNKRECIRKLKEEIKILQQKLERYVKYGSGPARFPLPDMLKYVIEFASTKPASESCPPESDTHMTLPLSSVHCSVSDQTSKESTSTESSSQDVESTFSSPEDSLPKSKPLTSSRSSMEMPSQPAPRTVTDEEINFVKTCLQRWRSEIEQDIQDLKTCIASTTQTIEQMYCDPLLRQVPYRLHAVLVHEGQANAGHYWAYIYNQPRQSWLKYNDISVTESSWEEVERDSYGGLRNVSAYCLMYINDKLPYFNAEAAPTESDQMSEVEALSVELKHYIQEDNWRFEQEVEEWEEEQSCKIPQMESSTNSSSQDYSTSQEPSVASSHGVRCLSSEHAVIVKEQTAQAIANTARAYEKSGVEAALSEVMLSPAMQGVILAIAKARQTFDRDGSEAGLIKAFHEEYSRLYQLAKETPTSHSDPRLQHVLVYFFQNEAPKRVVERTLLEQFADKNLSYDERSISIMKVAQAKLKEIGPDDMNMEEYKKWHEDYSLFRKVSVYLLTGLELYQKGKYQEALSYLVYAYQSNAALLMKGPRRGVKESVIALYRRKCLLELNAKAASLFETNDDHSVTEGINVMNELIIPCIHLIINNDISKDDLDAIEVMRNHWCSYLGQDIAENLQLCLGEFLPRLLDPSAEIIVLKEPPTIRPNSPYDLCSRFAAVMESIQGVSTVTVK
In short: as §1

Measured: log2 ratio of Biotin-Ahx-Ub-VS probe labelling

Chain of USP24 (Q9UPU5 whole entry): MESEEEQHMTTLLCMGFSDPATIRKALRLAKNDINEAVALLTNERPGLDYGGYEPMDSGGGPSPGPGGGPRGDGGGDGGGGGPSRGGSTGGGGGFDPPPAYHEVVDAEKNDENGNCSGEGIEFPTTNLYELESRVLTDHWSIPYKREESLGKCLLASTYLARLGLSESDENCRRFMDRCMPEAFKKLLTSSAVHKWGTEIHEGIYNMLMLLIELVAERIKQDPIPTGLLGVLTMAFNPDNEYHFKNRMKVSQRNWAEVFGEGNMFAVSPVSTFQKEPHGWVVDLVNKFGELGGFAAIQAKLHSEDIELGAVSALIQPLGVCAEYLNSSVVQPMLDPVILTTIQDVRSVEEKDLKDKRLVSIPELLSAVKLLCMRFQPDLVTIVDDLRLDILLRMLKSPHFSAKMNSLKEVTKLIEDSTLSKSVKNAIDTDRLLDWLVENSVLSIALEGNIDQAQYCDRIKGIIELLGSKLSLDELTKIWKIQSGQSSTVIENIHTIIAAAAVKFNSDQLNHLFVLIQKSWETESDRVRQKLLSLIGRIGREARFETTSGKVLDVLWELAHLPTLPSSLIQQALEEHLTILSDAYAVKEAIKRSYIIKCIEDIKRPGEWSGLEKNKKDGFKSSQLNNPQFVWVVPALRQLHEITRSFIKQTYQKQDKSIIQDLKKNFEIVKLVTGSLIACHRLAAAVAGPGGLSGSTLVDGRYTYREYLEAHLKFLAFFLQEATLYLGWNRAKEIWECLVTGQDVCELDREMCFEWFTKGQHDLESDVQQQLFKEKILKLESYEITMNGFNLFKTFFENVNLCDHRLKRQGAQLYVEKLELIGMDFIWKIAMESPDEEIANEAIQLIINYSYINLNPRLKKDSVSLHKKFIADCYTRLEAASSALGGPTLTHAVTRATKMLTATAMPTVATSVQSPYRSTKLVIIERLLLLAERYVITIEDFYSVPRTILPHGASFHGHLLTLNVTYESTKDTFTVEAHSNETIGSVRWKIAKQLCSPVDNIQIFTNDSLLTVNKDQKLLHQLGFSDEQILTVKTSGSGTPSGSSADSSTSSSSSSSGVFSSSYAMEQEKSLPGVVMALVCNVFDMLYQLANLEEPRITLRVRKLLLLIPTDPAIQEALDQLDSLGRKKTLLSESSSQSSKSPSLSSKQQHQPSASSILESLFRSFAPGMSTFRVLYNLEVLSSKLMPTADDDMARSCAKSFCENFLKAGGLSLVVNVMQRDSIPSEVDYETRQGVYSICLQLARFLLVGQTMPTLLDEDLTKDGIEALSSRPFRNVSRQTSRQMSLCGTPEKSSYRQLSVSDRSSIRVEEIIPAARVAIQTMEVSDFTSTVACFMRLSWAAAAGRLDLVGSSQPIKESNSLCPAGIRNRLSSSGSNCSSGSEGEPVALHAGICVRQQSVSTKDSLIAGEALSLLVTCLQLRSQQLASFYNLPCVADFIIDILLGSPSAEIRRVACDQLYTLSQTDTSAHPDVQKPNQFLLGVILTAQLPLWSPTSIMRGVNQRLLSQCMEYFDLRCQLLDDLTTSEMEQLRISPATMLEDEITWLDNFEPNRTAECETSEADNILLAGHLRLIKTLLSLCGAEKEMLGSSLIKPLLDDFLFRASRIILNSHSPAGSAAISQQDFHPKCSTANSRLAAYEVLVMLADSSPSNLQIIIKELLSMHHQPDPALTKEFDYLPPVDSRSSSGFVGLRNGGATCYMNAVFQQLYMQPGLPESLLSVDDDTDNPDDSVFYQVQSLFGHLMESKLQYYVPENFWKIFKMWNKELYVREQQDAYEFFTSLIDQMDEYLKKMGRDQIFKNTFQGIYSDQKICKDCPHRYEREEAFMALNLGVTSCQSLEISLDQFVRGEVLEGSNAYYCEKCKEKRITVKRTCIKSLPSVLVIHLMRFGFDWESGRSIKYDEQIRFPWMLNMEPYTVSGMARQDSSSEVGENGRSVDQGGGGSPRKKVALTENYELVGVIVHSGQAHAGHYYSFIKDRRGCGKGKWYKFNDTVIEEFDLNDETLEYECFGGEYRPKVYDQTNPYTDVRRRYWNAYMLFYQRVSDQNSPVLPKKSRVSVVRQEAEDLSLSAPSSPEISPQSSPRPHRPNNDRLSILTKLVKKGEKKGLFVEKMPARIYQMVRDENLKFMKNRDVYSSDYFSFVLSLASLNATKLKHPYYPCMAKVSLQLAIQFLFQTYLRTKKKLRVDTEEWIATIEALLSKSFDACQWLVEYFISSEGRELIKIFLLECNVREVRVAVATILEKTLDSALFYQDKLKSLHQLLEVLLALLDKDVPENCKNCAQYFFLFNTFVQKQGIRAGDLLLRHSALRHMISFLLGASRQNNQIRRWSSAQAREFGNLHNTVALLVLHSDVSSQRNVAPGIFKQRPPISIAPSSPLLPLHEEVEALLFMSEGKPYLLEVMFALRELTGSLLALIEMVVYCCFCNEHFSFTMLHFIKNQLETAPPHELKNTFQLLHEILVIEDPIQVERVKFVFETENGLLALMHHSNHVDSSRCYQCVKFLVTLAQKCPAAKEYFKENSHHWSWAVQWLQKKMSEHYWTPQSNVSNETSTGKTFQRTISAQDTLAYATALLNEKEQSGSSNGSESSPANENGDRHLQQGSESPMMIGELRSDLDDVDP

CCc1c[nH]c(CNC(=O)CCl)n1.Cl
inactive: [1] -0.279 | [2] -0.0631 | [3] -0.668 | [4] -0.182 | [5] -0.44
